Screening data: PubChem, several laboratories
TIM10 inh = growth inhibitors of isogenic TIM10 control yeast, primary screen, counter-screen for tim10-1 yeast inhibitor project, luminescence, uHTS; S. cerevisiae TIM10 strain growth, BacTiter-Glo luminescence, 24 h; inhibition, % at 10 µM; 1.4% of 330,000 active; AID 463195, 2010;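 active = inhibition of 40% or more at the single tested concentration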;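 also: wild-type TIM10 isogenic control strain grown at permissive 25 °C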
PfHsp90 set2 = growth inhibition of PfHsp90-expressing yeast, primary screen, antimalarial PfHsp90 inhibitor project, S. cerevisiae, BacTiter-Glo luminescence, single point, set 2 | BacTiter-Glo ATP, 48 h; yeast lacking PDR1 and PDR3 efflux regulators | 0.32% of 310,000 active | inhibition, % at 9.4 µM;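 active = every replicate shows inhibition above about 80%, whatever the replicate mean, limit read from the data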;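 also: 0% = DMSO neutral controls and 100% = 20 µM radicicol positive controls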
tim23-1 inh = growth inhibitors of tim23-1 mutant yeast, primary screen, luminescence, uHTS | S. cerevisiae tim23-1 growth, BacTiter-Glo luminescence, 24 h | AID 463212, 2010 | inhibition, % at 20 µM | 1.3% of 330,000 active;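 active = growth inhibition of the mutant yeast at or above 50%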;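 also: temperature-sensitive mutant grown at 25 °C; plate controls were DMSO-treated mutant yeast for no effect and medium wells lacking yeast for full effect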
tim10-1 inh = growth inhibitors of tim10-1 mutant yeast, primary screen, luminescence, uHTS; inhibition, % at 20 µM; AID 463190, 2010; 2.2% of 330,000 active; S. cerevisiae tim10-1 ts strain growth, BacTiter-Glo, 24 h;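 active = inhibition of at least 40%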;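 also: mutant grown at 25 °C; 0% = DMSO wells with yeast and 100% = wells holding no yeast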
SKKanGAS inh = S. pyogenes SKKanGAS growth inhibitors in kanamycin, primary screen, streptokinase expression inhibitor project, SKKanGAS strain, BacTiter-Glo luminescence. 6 h. inhibition, % at 7.5 µM. 1.3% of 300,000 active;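 active = mean replicate score, as percent of positive control median, at least 50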;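 also: strain carries kanamycin resistance gene driven by streptokinase promoter and grows in 40 µg/ml kanamycin; loss of luminescence reflects streptokinase promoter inhibition or plain growth inhibition; 0% = median of DMSO wells and 100% = positive control at its reference dose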
Calb FLC = C. albicans growth inhibition with fluconazole, primary screen, CaCi-2 strain, Alamar Blue fluorescence | AID 1979, 2009 | growth inhibition, % (no concentration beside the values) | C. albicans CaCi-2 (fluconazole-resistant clinical isolate) + fluconazole, 48 h | 0.57% of 300,000 active;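 active = growth inhibition above about 58% in most replicates, limit read from the data, passing the limit was not always enough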;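 also: all wells also contain fluconazole at 8 µg/ml as a sub-toxic cotreatment; 0% = median of DMSO wells and 100% = median of geldanamycin control wells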
The depositor's hits bear a star; ? = inconclusive; / = no result given. Hits are enriched below; roughly 4.7% of the tested compounds scored in any of these assays.

SMILES | TIM10 inh | PfHsp90 set2 | tim23-1 inh | tim10-1 inh | SKKanGAS inh | Calb FLC
O=C(Nc1ccc(C(=O)N2CCCCC2)cc1)C1=CSCCO1 | 7 | 22 | 27 | 29 | -9 | -4
O=C(NCC1CCCO1)C(c1ccc(F)cc1)N(Cc1ccc(F)cc1)C(=O)Cn1nnc(-c2cccs2)n1 (stereo unspecified) | 12 | -5 | -3 | 11 | 10 | 104*
COc1ccc(C(=O)NC(=S)NNC(=O)c2ccco2)cc1 | 15 | -32 | -21 | -8 | 53* | 1
CCOC(=O)N1CCC(N2Cc3cccc(C(=O)Nc4ccc(CC)cc4)c3C2=O)CC1 | 30 | / | 29 | 39 | 35 | -3
COC(=O)c1ccc(NC(=O)c2sc3nc(-c4ccccc4)cn3c2C)cc1 | -5 | 12 | 7 | 9 | 71* | -6
CC(CCc1ccccc1)NC(=O)c1ccc(Br)cc1 (stereo unspecified) | -39 | 112* | 3 | -12 | -8 | -17
O=C(c1cc(-c2ccccc2)nc2ccccc12)N1CCN(c2ccccc2O)CC1 | 27 | -44 | 40 | 30 | 67* | 0
COc1ccc2cc(C3(C)NC(=O)N(CC(=O)NCC(F)(F)F)C3=O)ccc2c1 (stereo unspecified) | 16 | 12 | -2 | -5 | -7 | -6
CCCCCCCSc1nc(N)cc(=O)[nH]1 | 13 | 1 | 16 | 26 | -4 | 103*
Cc1ccc(NC(=O)COC(=O)c2c(-c3ccccc3)noc2C)c(C)c1 | 12 | -43 | 10 | 21 | / | /
CC1CCCCN1S(=O)(=O)c1ccc(NC(=O)c2cccc(-n3cnnn3)c2)cc1 (stereo unspecified) | -7 | 0 | 3 | 18 | -2 | 91*
O=C(Oc1ccc(Cl)c2cccnc12)c1cccnc1 | 7 | 112* | 29 | 25 | 68* | -15
CCN=c1scc(C)n1/N=C/c1ccc(O)c(O)c1O | 3 | 20 | 34 | -14 | 1 | 88*
O=C(NNC(=O)C1CCCC1)c1cc([N+](=O)[O-])cc([N+](=O)[O-])c1 | 4 | 9 | 15 | 1 | / | /
Cc1ccccc1C1C(C#N)=C2N=C(N)c3c(sc4c3CCCCC4)N2C2=C1C(=O)CC(C)(C)C2 (stereo unspecified) | 10 | / | 37 | 33 | 21 | -10
CCc1noc(C)c1C(=O)OCC(=O)NC(=O)c1ccccc1 | -3 | 10 | 11 | -20 | 50* | 2
CCCCn1c(N)c(N(CCC(C)C)C(=O)COC(=O)Cc2ccc(Cl)cc2)c(=O)[nH]c1=O | / | 37 | / | / | / | /
C/C(=N\NC(=S)NCc1ccccc1)c1ccc2ccccc2c1OC(F)F | 39 | 6 | 34 | 25 | 67* | 25
COc1ccc(N=C2S/C(=C\c3ccc(OC(C)C(=O)O)c(OC)c3)C(=O)N2CCc2c[nH]c3ccccc23)cc1 (stereo unspecified) | 10 | 12 | 26 | 28 | ? | 2
Cc1ccc2nc(-c3ccccn3)c(Nc3ccccc3C)n2c1 | 21 | -2 | -19 | 27 | 92* | 30
CCOc1ccc(/C=C2/Sc3ccc(C(=O)N4CCOCC4)cc3N(C)C2=O)cc1OC | -2 | -6 | 9 | 17 | 68* | 19
Cc1ccc(/C(=N/Nc2nc3ccccc3s2)C2=C(O)c3ccccc3C2=O)cc1 | 8 | -42 | 25 | 14 | 57* | -2
CC(Oc1ccc(F)cc1)C(=O)Nc1ccccc1N1CCCCC1 (stereo unspecified) | 3 | 2 | 26 | 13 | ? | 3
COc1ccc(C2=CSC3=NNC4(CCCCC4)NN23)cc1 | -1 | 4 | 12 | 4 | 4 | 112*
COc1ccc(-n2nc(C(=O)NCC(=O)NCCCN3CCOCC3)c3ccccc3c2=O)cc1 | -19 | 0 | 7 | 0 | 5 | -1
SMILES | TIM10 inh | PfHsp90 set2 | tim23-1 inh | tim10-1 inh | SKKanGAS inh | Calb FLC
CC1(C)c2ccccc2-n2c1cc1oc(=O)cc(O)c1c2=O | 33 | 31 | 35 | -18 | 96* | -1
CCN(CC)c1ccc(/C=N/NC(=O)c2cccc(S(=O)(=O)N3CCOCC3)c2)c(O)c1 | 7 | -12 | -11 | 23 | 12 | 102*
CCc1ccccc1NC(=O)CN1CCN(C(=O)CCC(=O)N2CCC(c3ccccc3)=N2)CC1 | 6 | / | 12 | 15 | / | /
CC1(C)[C@@H](O)CC[C@]2(C)[C@H]3C(=O)C=C4[C@@H]5C[C@@](C)(C(=O)O)CC[C@]5(C)CC[C@@]4(C)[C@]3(C)CC[C@@H]12 | -8 | -20 | -3 | -33 | 15 | 5
COc1ccc(-c2csc(-n3ncc(C(=O)O)c3C(F)(F)F)n2)cc1 | -8 | -13 | 14 | 14 | 4 | 11
CCOc1cc(N2CCOCC2)c(OCC)cc1NC(=O)C1CC(=O)N(c2ccc(C)cc2)C1 (stereo unspecified) | 9 | -5 | 5 | -3 | / | /
COc1ccc(C2(c3ccc(OC)cc3)NC(=O)N(CC(=O)Nc3ccc(OC)c(OC)c3)C2=O)cc1 | 4 | -17 | 0 | -2 | 13 | 5
COCc1nnc(NC(=O)c2ccc(S(=O)(=O)N3CCCc4ccccc43)cc2)o1 | 3 | 9 | 12 | 12 | 21 | 92*
COc1ccccc1NS(=O)(=O)c1ccc(C(=O)N2CCN(c3ccccn3)CC2)cc1 | 0 | 8 | 5 | 8 | / | /
CC(=O)Nc1ccc(NC(=O)c2ccc(OCc3c(C)noc3C)cc2)cc1 | -18 | -12 | -15 | -5 | / | /
S=C1SCN(Cc2cccnc2)CN1Cc1cccnc1 | 0 | 85* | 41 | -44 | -1 | -6
Cc1nn(-c2ccc(F)cc2)c(Cl)c1C(=O)NCC1CCCO1 (stereo unspecified) | -5 | 33 | -1 | 4 | / | /
O=C(NNc1cccc(Cl)c1)c1cccnc1Cl | -10 | 15 | -42 | -2 | 0 | 33*
CCOC(=O)c1cnc(-n2nc(C)cc2C)nc1Nc1ccc(OC)cc1 | 20 | -11 | 45 | 13 | 66* | ?
CC1(C)CC(N2CCN(Cc3ccccc3)CC2)=CC(=[N+]2CCCCC2)C1 | -30 | -14 | -75 | -64 | -4 | 83*
COc1ccc(CCNC(=O)c2ccc(S(=O)(=O)N3CCCCC3)cc2)cc1 | 30 | -14 | 34 | 21 | / | /
CC(=O)NC[C@H]1CN(c2ccc(N3CCOCC3)c(F)c2)C(=O)O1 | 3 | / | 25 | 13 | 107* | -12
Cc1[nH]n(-c2ccc(Br)cc2)c(=O)c1/C=N/NC(=O)c1ccccc1 | -66 | 19 | 27 | -42 | 90* | -3
O=C(CNC(=O)c1ccccc1F)OCCOc1cccc(Cl)c1 | -4 | 17 | 22 | -5 | -9 | -8
N#C/C(=C\c1ccc(O)c(O)c1)C(=O)Nc1cccc2ncccc12 | 9 | -12 | -9 | 12 | 4 | 97*
CNS(=O)(=O)c1cc(S(=O)(=O)NC)c2cccc3c2c1NC3=O | -5 | -13 | 7 | 12 | -4 | 8
CCc1ccc(Nc2n[n+](-c3ccccc3)c(-c3c(Cl)cccc3Cl)s2)cc1 | -6 | -3 | -2 | 10 | 88* | 20
Cc1cc(N(C)C)ccc1N=Nc1ccc2ncccc2c1 | -1 | 18 | 18 | 25 | 54* | -9
